Only some compounds are listed: those with a hit (about 2.5% of all), similar ones and a draw of the others.
Casp6 inh – blocks human caspase-6 cleavage activity. P55212. actives 0.53% (n = 350,000). inhibition, % at 12.5 µM. purified caspase-6, Z-VEID-R110 cleavage fluorescence;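 active means mean inhibition across replicates at least about 35%, with every replicate also reaching that limit, limit read from the data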
Ecoli rRNA inh – inhibitors of bacterial rRNA selective over humanized ribosomes; actives 1.6% (n = 350,000); GFP signal change (wild-type ribosome), % (no concentration beside the values); AID 720706; E. coli WT GFP vs humanized-ribosome RFP mutants, fluorescence, 24 h; stronger effect = lower value; DMSO median 0, no signal -100;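 active means significant combined selectivity score with lowered wild-type GFP, culture density cut under 30%, mutant RFP and density less affected; inactive means any of these conditions unmet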
AF4-AF9 inh – blocks AF4 peptide binding to human AF9; P42568; AlphaScreen, biotin-AF4 peptide binding to FLAG-AF9; inhibition, % at 10 µM; actives 0.47% (n = 350,000);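 active means every replicate reaching a set inhibition limit, whatever the replicate mean, cut at about 25% in these data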
NSD2 inh – NSD2 (human) methyltransferase inhibition; O96028; NSD2 peptide methylation, AlphaScreen, 120 min; inhibition, % at 12.5 µM; actives 0.54% (n = 310,000); in the data active means inhibition above about 50%
RAD52 anneal inh – inhibitors of human RAD52 DNA annealing; actives 0.46% (n = 360,000); inhibition, % at 18.7 µM; recombinant RAD52 DNA annealing, FRET fluorescence; P43351; AID 651710;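 active means every replicate showing at least 50% inhibition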
Target sequence (P43351 whole entry, looked up): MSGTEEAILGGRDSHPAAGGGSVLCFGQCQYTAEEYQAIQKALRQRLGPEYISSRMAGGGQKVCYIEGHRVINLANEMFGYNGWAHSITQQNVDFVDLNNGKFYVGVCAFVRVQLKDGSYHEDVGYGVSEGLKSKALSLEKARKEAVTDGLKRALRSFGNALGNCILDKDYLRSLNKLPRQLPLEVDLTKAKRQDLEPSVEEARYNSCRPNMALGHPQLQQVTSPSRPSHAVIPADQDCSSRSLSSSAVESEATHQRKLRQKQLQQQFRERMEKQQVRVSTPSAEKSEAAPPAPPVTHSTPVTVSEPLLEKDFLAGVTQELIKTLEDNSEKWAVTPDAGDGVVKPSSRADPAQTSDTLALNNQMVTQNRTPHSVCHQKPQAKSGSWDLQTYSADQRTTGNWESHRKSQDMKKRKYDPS
Hits are given with their value; - = inactive; ? = inconclusive; . = not tested or not shown.

SMILES | Casp6 inh | Ecoli rRNA inh | AF4-AF9 inh | NSD2 inh | RAD52 anneal inh
O=C(CCSCc1ccccc1F)NCc1cccnc1 | - | - | - | - | -
COc1ccc(/C=N/Nc2cc(OC)ncn2)cc1 | - | - | - | - | -
N=C1S/C(=C\c2ccco2)C(=O)N1c1ccc2c(c1)OCO2 | - | -43 | - | - | -
Cn1ccnc1SCC(=O)c1ccc(Cl)cc1 | - | -32.1 | - | - | -
NC(=O)N/N=C/c1cn(-c2ccccc2)nc1-c1cccs1 | - | - | - | - | -
COc1ccc(S(=O)(=O)N[C@H]2CC[C@@H](CC(=O)N3CCN(c4ccccc4)CC3)O[C@H]2CO)cc1 | - | - | - | . | -
COC(=O)CC1C(=O)NCCN1C(=O)CSc1nnnn1-c1ccc(Cl)cc1 (centres undefined) | 50.1 | - | - | - | -
C[C@@H]1CN([C@@H](C)CO)C(=O)c2cc(NC(=O)c3ccncc3)ccc2O[C@@H](C)CCCCO[C@@H]1CN(C)S(=O)(=O)c1ccc(F)cc1 | - | - | - | . | -
C[C@@H]1CN([C@@H](C)CO)C(=O)c2cc(NC(=O)CCCN(C)C)ccc2O[C@@H]1CN(C)CC1CCCCC1 | - | - | - | . | -
O=C(Nc1cccc(Cl)c1)N1C[C@@H]2[C@H](c3ccccc31)[C@@H](CO)N2C(=O)c1cccnc1 | - | -51 | - | . | -
COCCN(Cc1ccccc1)C(=O)c1cc(-c2ccc(OC)c(OC)c2)nc2ccccc12 | - | -31 | - | - | -
CCN(Cc1ccccc1)C(=O)c1cc(-c2ccc(OC)c(OC)c2)nc2ccccc12 | - | - | - | - | -
Cc1noc(C)c1S(=O)(=O)Nc1ccc2c(c1)C(=O)N([C@H](C)CO)C[C@@H](C)[C@@H](CN(C)C(=O)NC(C)C)OCCCC[C@@H](C)O2 | - | - | - | . | -
Cc1ccc(C(=O)N/C(=C\c2ccc(-c3ccc(Br)cc3)o2)C(=O)NCCCN(C)C)cc1 | - | - | 25 | - | -
O=[N+]([O-])c1ccc(-c2cn(-c3ccc(Cl)cc3)cn2)cc1 | - | - | - | - | -
O=C(O)C1=C2C(=O)Nc3cccc(c32)C2(C1)C(=O)Nc1ccccc12 (centres undefined) | 60 | - | - | . | -
CCc1ccc2c(c1)C(c1ccc(N3CCOCC3)cc1)=NNC(c1ccncc1)=N2 | - | -18 | - | - | -
CC1CCc2c(c3ccccc3n2C(=O)CCl)C1 (centres undefined) | 96 | - | - | - | -
CN(c1ccccc1)S(=O)(=O)c1cccc(NC(=O)CCN2C(=O)C3CCCCC3C2=O)c1 (centres undefined) | - | -29.0 | - | - | -
CN(C)CC1CC/C(=C\c2ccc(O)cc2)C1=O (centres undefined) | - | -31 | - | - | -
COc1ccc(-c2nnc3sc(C(C)N4C(=O)c5ccccc5C4=O)nn23)cc1 (centres undefined) | - | -44.7 | - | . | -
COc1ccc2c3c(n(C)c2c1)[C@@H](CO)NCC31CN(Cc2cc(-c3ccccc3)on2)C1 | . | - | - | . | -
CC(C)(C)c1cc(NCCCn2ccnc2)n2ncc(-c3ccccc3)c2n1 | - | -49 | ? | - | -
CO[C@@H]1CN(C)C(=O)c2cc(NS(=O)(=O)c3ccccc3)ccc2OC[C@@H](C)N(Cc2nccs2)C[C@H]1C | - | - | - | . | -
CCCN(C)C[C@@H]1Oc2cc(C#CCC(C)C)ccc2S(=O)(=O)N([C@@H](C)CO)C[C@@H]1C | - | - | - | . | 51
SMILES | Casp6 inh | Ecoli rRNA inh | AF4-AF9 inh | NSD2 inh | RAD52 anneal inh
CC(C)(C)C(=O)Nc1ccc(C(=O)Nc2cccc(Oc3ccc(C(=O)O)c(C(=O)O)c3)c2)cc1 | - | - | - | - | -
COc1ccc(NS(=O)(=O)c2cc(NC(=O)[C@H](C)NC(N)=O)ccc2N2CCCC2)cc1 | 44 | - | - | - | -
O=C(Cc1ccccn1)N1CC(=O)N2[C@@H](CO)[C@H](c3ccc(C#CC4CCCC4)cc3)[C@@H]2C1 | - | - | - | . | -
O=S1OC(c2ccccc2)c2cc(Cl)ccc21 (centres undefined) | - | -15 | - | . | -
O=C(c1ccccc1OC(F)F)N1CCN(S(=O)(=O)/C=C/c2ccccc2)CC1 | . | . | . | - | .
Clc1cccc(Cl)c1/C=N/Nc1c(Cl)cncc1Cl | - | -16 | - | - | -
O=C(Nc1ccc(F)cc1)N[C@H]1CC[C@@H](CCNS(=O)(=O)c2ccccc2F)O[C@H]1CO | - | - | - | . | -
Cc1cccc(NC(=O)/C(C#N)=C/c2ccccc2Cl)n1 | - | -22 | - | - | -
CC(C)(C)S(=O)N1Cc2cc(C(=O)O)nc(-c3cccc(-c4cc5ccccc5o4)c3)c2[C@H]1CCO (some centres undefined) | 36 | - | - | . | -
Cc1ccc(N/N=C(\C#N)C(N)=S)cc1C | - | -33.4 | - | - | -
CC(C)NC(=O)N(C)C[C@H]1Oc2ccc(NC(=O)C3CC3)cc2CC(=O)N([C@@H](C)CO)C[C@@H]1C | - | - | - | . | -
CNC[C@@H]1Oc2ccc(NC(=O)NC(C)C)cc2CC(=O)N(C)C[C@@H]1C | . | - | . | . | .
COc1ccc(C)cc1NC(=O)c1nn(C)cc1Br | - | -15 | - | - | -
C[C@@H]1CCCCO[C@@H](CN(C)Cc2ccccc2)[C@H](C)CN([C@@H](C)CO)C(=O)c2cc(NS(=O)(=O)c3cn(C)cn3)ccc2O1 | - | - | - | . | -
O=C(NN=C1c2ccccc2-c2ccccc21)c1ccccc1 | - | -32 | - | - | -
O=C(C[C@@H]1C=C[C@@H](NC(=O)Nc2ccccc2F)[C@@H](CO)O1)NCc1ccccc1 | - | - | - | . | -
CCOc1cccc(C(=O)Nc2ccc(N3CCCC3)cc2)c1 | - | -19.1 | - | - | -
O=C(Cc1ccc(Br)cc1)OCC(=O)c1ccc[nH]1 | - | -23 | - | - | -
c1ccc(CCNc2ncnc3c2cnn3-c2ccccc2)cc1 | - | -53 | . | - | -
CCOc1cc2nc3c4ccccc4n(C)c3nc2cc1OCC | - | - | - | - | -
Fc1ccc(-n2cc(CNCCc3cccnc3)c(-c3ccccc3Cl)n2)cc1 | - | -40 | - | - | -
O=C(Cc1ccccn1)N1CC(=O)N2[C@H](CO)[C@H](c3ccc(C#CC4CCCC4)cc3)[C@H]2C1 | - | - | - | . | -
C=CCNC(=S)N1CCC(C(=O)c2ccc(Cl)cc2)CC1 | 64 | - | - | - | -
CC(=O)N1CCCc2cc(S(=O)(=O)N3CCCC(C(=O)NCc4ccccc4Cl)C3)ccc21 (centres undefined) | - | - | 32 | - | -
C[C@H]1CN([C@@H](C)CO)C(=O)c2cc(Br)cnc2O[C@@H]1CN(C)CC1CCOCC1 | . | - | . | . | .
O=C(O)c1cnn2c1C(=O)N(Cc1cccs1)CC2 | 64 | - | - | - | -
Cc1ccc(Sc2ccc(CN3CCCCC3)cc2[N+](=O)[O-])cc1 | - | - | 29 | - | -
C[C@H]1CN([C@@H](C)CO)S(=O)(=O)c2ccc(C#Cc3ccc(F)cc3)cc2O[C@H]1CN(C)C(=O)CN(C)C | - | - | - | . | 71
CC(=O)NC[C@@H]1[C@@H](c2ccc(-c3ccccc3)cc2)[C@H](CO)N1C(=O)C1CC1 | - | - | - | . | -

Screening results deposited in PubChem by Broad Institute.
